This note sets out measurements from PMC8384837, “Expanding the binding specificity for RNA recognition by a PUF domain”.

The target of one test is PUM1 PUF domain R5-KFR (Homo sapiens, UniProt Q14671 828-1176, C1007K;R1008F;Q1011R). As to the kind of experiment: yeast three-hybrid, YBZ-1, SC-Leu-His + 0.5 mM 3-AT, 4 days. The following applies: tags: N-Gal4 AD-HA kept; label: inside an RPR1-promoter hybrid RNA with tandem MS2 sites; ssRNA. The essentials:
(§1)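 Each repeat of the Pumilio-1 PUF domain was randomized at its three base-contacting residues, and these libraries were co-expressed from a centromeric plasmid with matching RNA elements in strain YBZ-1. After four days on SC-Leu (input) or SC-Leu-His + 0.5 mM 3-AT (selection), the repeat regions were PCR-amplified and Illumina-sequenced. The interaction score compares variant frequency between input and selection as a log change, computed in log2 with a pseudocount of 1 for absent variants.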
For “GGCUAGAACUAGUGGAUCCCCCGGCGCCCGGCGGCUCGAGCCCGGGUAAGUGUCAAUAGUCUGCAUGCCGCCGGGCGCCAUGCCUGCAGGUCGACUCUAGAAAACAUG”, the binding signal was 5.4 log2 enrichment (interaction score).

For “GGCUAGAACUAGUGGAUCCCCCGGCGCCCGGCGGCUCGAGCCCGGGUAAGUGUAAAUAGUCUGCAUGCCGCCGGGCGCCAUGCCUGCAGGUCGACUCUAGAAAACAUG”, the binding signal is 4.71 log2 enrichment (interaction score).

On to “GGCUAGAACUAGUGGAUCCCCCGGCGCCCGGCGGCUCGAGCCCGGGUAAGUGUUAAUAGUCUGCAUGCCGCCGGGCGCCAUGCCUGCAGGUCGACUCUAGAAAACAUG”, for which the binding signal was 4.62 log2 enrichment (interaction score).

The next test deals with PUM1 PUF domain R4-SNA (Homo sapiens, UniProt Q14671 828-1176, N971S;H972N;Q975A). The description is as above. The note with it: tags: N-Gal4 AD-HA kept; label: inside an RPR1-promoter hybrid RNA with tandem MS2 sites; ssRNA. A digest of the protocol: as §1
Consider “GGCUAGAACUAGUGGAUCCCCCGGCGCCCGGCGGCUCGAGCCCGGGUAAGUGUACAUAGUCUGCAUGCCGCCGGGCGCCAUGCCUGCAGGUCGACUCUAGAAAACAUG”, for which the binding signal is 3.14 log2 enrichment (interaction score).

With “GGCUAGAACUAGUGGAUCCCCCGGCGCCCGGCGGCUCGAGCCCGGGUAAGUGUAUAUAGUCUGCAUGCCGCCGGGCGCCAUGCCUGCAGGUCGACUCUAGAAAACAUG”, the binding signal is 4.15 log2 enrichment (interaction score).

As to “GGCUAGAACUAGUGGAUCCCCCGGCGCCCGGCGGCUCGAGCCCGGGUAAGUGUAAAUAGUCUGCAUGCCGCCGGGCGCCAUGCCUGCAGGUCGACUCUAGAAAACAUG”, the binding signal is 1.52 log2 enrichment (interaction score).
